Compounds with a hit are over-represented: about 13% of the library has one in this group of screens.
Pf growth 96h – inhibits malaria parasite growth, 96 h | 320,000 compounds, 6.9% hits | Potency, µM (doses to about 28.7 µM), for the others: at the highest dose activity change, negative = inhibition, actives largely listed as inhibitors | P. falciparum luciferase reporter growth, 96 h; note: potency is the fitted concentration of half-maximal effect
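Readout is luminescence from an integrated firefly luciferase in P. falciparum. Red cells, 2% hematocrit and 0.05% parasitemia final, were cultured with compound through two parasite generations (96 hours) at 37 C, 5% CO2.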
HCV inhibitor – HCV inhibition; Huh7.5.1 HCVcc-Cre infection, luciferase reporter, 44 h; Potency, µM (titrated, usually from 41.8 µM), without a hit: at the highest dose activity change, negative = inhibition, most hits filed as inhibitors; 340,000 compounds, 3.4% hits; note: potency is the fitted concentration of half-maximal effect
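Cells seeded at 1,000/well and cultured 4 h, then compounds added followed by HCVcc-Cre virus (~0.5 moi). After 44 h further culture, luciferase substrate was added, plates held 15 min at room temperature, and luminescence read for 15 sec.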
Pf growth 48h – P. falciparum growth inhibition at 48 hours (one generation); P. falciparum luciferase growth in erythrocytes, 48 h; Potency, µM (highest dose often 28.7 µM), without a hit: top-dose activity change, negative = inhibition, hits mostly inhibitors; 310,000 compounds, 5.9% hits; note: potency is the fitted concentration of half-maximal effect
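Luciferase-expressing P. falciparum in infected erythrocytes (2% hematocrit, 0.1% parasitemia final) in RPMI 1640/0.5% Albumax were exposed to compound for 48 hours at 37 C, 5% CO2; growth read as luminescence.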
HCMV antiviral – blocks human cytomegalovirus replication | HFF cells, HCMV-luciferase reporter, 72 h; active compounds read low | activity change, negative = inhibition, % at 57.5 µM | 410,000 compounds, 4.5% hits | AID 1259415; in the data active = activity change below about -60%; inconclusive = no clear call, values can overlap the other calls; inactive = above about -39%
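HFF cells seeded 16 h at 37C, treated with compounds, infected with luciferase-reporter HCMV at MOI 1 PFU/cell; luciferase read at 72 h post infection, normalized to buffer-only and Salinomycin controls.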
* marks the source's active call; other numbers are inactive results; u = inconclusive; x = no result shown; ! = a repeat was not active; [ ] = another dose, or the depositor's remark. Unless noted, calls come from the whole dose curve; as a rule, active = well fitted inhibition curve with a large enough effect; inconclusive = small, poorly fitted or top-dose-only effect, or another doubt; inactive = no such curve, though single readings can be large or run the other way. % is set by controls: 0 for no effect and ±100 for the full control effect.

SMILES	Pf growth 96h	HCV inhibitor	Pf growth 48h	HCMV antiviral
C=C(C)CSc1nc2sc3c(c2c(=O)n1-c1ccc(OC)cc1)CCN(C)C3	1.04µM*	u	1.85µM*	-13.8
CCOC(=O)N1CCc2c(sc3c2c(=O)n(CCc2ccccc2)c(=O)n3Cc2c(F)cccc2Cl)C1	x	x	x	-6.9
CCc1ccc(CNC(=O)c2ccc(Cn3c(=O)c4cccn4c4cccnc43)cc2)cc1	x	x	x	1.9
CC(=O)c1cccc(-c2ccnc3c2CC(C(=O)NCc2ccccc2)O3)c1 (configuration not stated)	x	x	x	-86.5*
CCN(CC)C(=O)[C@H]1CC(CC(=O)NC(C)(C)C)C(=O)N2CCc3c([nH]c4ccc(OC)cc34)[C@]12C (some centres not stated)	x	u	x	-29.0
Cc1ccc(Cl)cc1N1CCN(C(=O)c2cn(C3CCCCC3)c(=O)c3c2c2ccccc2n3C)CC1	x	x	x	-26.6
COc1ccc2[nH]c(=O)c(CN(Cc3nnnn3Cc3ccco3)C3CCCCC3)cc2c1	5.22µM*	u	u	-6.9
Cc1ccc(S(=O)(=O)Nc2cccc(-c3ccc(N4CCCCC4)nn3)c2)s1	x	x	x	20.8
O=C1c2ccccc2C2(c3ccc(Cl)cc3)NCCN12 (configuration not stated)	13.1µM*	19.3%	-14.5%	-14.0
CS(=O)(=O)Nc1ccc(N2CCN(c3ccc(C(F)(F)F)cn3)CC2)nc1	2.5%	11.2µM*	1.0%	u
NCCCC(=O)N1c2ccccc2Sc2ccc(Cl)cc21	7.3%	5.01µM*	u	22.5
COc1ccc(OC)c(N=c2ssnc2Cl)c1	1.65µM*	-20.1%	22.4%	-13.1
CC(=O)Oc1ccccc1/C=C/c1nc2ccccc2c(=O)o1	34.5%	6.7%	1.47µM*	-9.5
COc1ccc(S(=O)(=O)NCC(c2cccnc2)N2CCN(c3ccccc3)CC2)cc1C (configuration not stated)	u	u	x	15.8
COc1cc(C(=O)Nc2ccc(-c3cc(C(F)(F)F)nn3-c3ccccc3)cc2)cc(OC)c1OC	x	x	x	-24.3
CN(Cc1ccccc1)C(=O)C(=O)c1c[nH]c2ccccc12	x	x	x	-70.4*
Cc1ccc(NC(=O)N2CCN(Cc3nc4ccc(C)cc4o3)CC2)cc1	x	x	x	-9.0
Cc1ccc(-c2nnc(Nc3ccc(CC(N)=O)cc3)c3ccccc23)cc1S(=O)(=O)NCC1CCCO1 (configuration not stated)	u	-5.3%	0.828µM*	0.0
N#Cc1ccc(C(=O)N2CCC3CC2c2cc(-c4ccc(F)cc4)ccc23)cc1 (configuration not stated)	x	35.5µM*	x	9.7
CN(c1nnc(NC(=O)Nc2ccccc2C(F)(F)F)s1)C1CCCCC1	x	x	x	15.1
COc1ccc(N2CCN(c3ccc(N4C(=O)CC(C)C4=O)cc3[N+](=O)[O-])CC2)cc1 (configuration not stated)	8.9%	-16.9%	0.0%	-89.9*
COc1cccc(-n2c(SCc3c(C)noc3C)nnc2-c2cccc(S(=O)(=O)N(C)C)c2)c1	u	3.9%	11.7µM*	36.9
O=C(NC1(O)C(=O)c2ccccc2C1=O)c1ccccc1	-20.0%	0.6%	-6.1%	38.7
CCOc1cc2c(cc1OCC)-n1cccc1C(c1cccc(F)c1)NC2 (configuration not stated)	9.28µM*	u	13.1µM*	58.4
COc1ccc(C(CCN2CCCC2)c2c(O)cc(OC)cc2OC)cc1 (configuration not stated)	2.94µM*	-17.9%	u	25.4
SMILES	Pf growth 96h	HCV inhibitor	Pf growth 48h	HCMV antiviral
O=C(CCSc1nnc(-c2ccccc2)o1)N1CCOCC1	37.5%	1.5%	26.1%	-6.9
Cc1cc(C(=O)Nc2ccc(C(C)C)cc2)c2c(C)nn(-c3ccccc3)c2n1	x	x	x	9.3
CCN(CC)CCC(=O)N1c2ccccc2Sc2ccc(C(F)(F)F)cc21	-85.2%	x	-44.5%	-85.0*
O=C(Cc1ccc(-c2ccccc2)cc1)NCc1ccccc1	43.3%	-18.0%	9.0%	-82.5*
CCC(C#N)(CC)P(=S)(c1ccccc1)c1ccccc1	u	1.0%	u	-73.3*
Cc1[nH]c2ccccc2c1/C=C/c1cc[n+](C)cc1	0.147µM*	u	0.415µM*	-68.9*
Cc1cccc(NC(=O)c2oc3ccccc3c2NC(=O)c2cc(=O)c3cc(Cl)ccc3o2)c1	x	x	x	11.0
COc1cc2[nH]c(=O)n(CCCCCC(=O)N3CCN(c4ccc(Cl)cc4)CC3)c(=O)c2cc1OC	x	x	x	-12.8
CCOc1cc2c(cc1OCC)-n1cccc1C(c1cc(OC)ccc1F)NC2 (configuration not stated)	2.94µM*	u	u	92.0
COC(=O)C(c1ccccc1)(c1cn(C)c2ccccc12)C(Nc1ccc(Cl)cc1)c1ccccc1 (configuration not stated)	x	x	x	-27.2
CCCOc1ccc(C2C(=O)N(C3CCCCC3)CC(=O)N2CCC2=CCCCC2)cc1OC (configuration not stated)	x	x	x	11.7
CC(C)c1ccc(OCC(=O)Nc2cccc(C(=O)Nc3ccccc3C(=O)O)c2)cc1	9.28µM*	8.3%	u	-39.0
O=C(Cc1ccc(S(=O)(=O)N2CCOCC2)s1)N1CCN(S(=O)(=O)c2cccc(Cl)c2)CC1	u	-5.7%	11.7µM*	-32.4
CC(=O)Nc1ccc(NC(=O)c2cc(-c3cc(C)c(C)cc3O)n[nH]2)cc1	u	u	1.04µM*	-8.6
O=C(Nc1ccc(F)c(Cl)c1)C1CCCC1	x	-3.1%	x	u
O=[N+]([O-])c1ccc2sc(SCc3nc4ccccn4c3Br)nc2c1	-83.5%	5.5%	4.3%	x
O=C1CN(C(=O)CSc2nc3ccccc3c(=O)n2CC2CCCO2)c2ccccc2N1 (configuration not stated)	u	-18.7%	-21.4%	-32.9
O=C(NCCCN1CCOCC1)c1onc(CSc2ccccc2)c1C(=O)NCCCN1CCOCC1	x	2.3%	x	-67.5*
COC(=O)C(c1ccccc1)(c1cn(C)c2c(C)cccc12)C(Nc1ccccc1)c1ccccc1 (configuration not stated)	x	x	x	-16.9
Cc1ccc(CSCC(=O)Nc2cc(S(=O)(=O)N3CCOCC3)ccc2OC(C)C)cc1	6.57µM*	u	10.4µM*	-13.5
O=C1C(Cl)=C(NS(=O)(=O)c2ccc([N+](=O)[O-])cc2)C(=O)c2ccccc21	5.22µM*	u	u	u
CN(C)c1ccc(C(=O)NCc2ccc3c(c2)CCN3C(=O)c2ccccc2)cc1	x	x	x	-34.7
COc1ccc(C)cc1NC(=O)Cn1c(=O)oc2cc(S(=O)(=O)N3CCCCC3)ccc21	x	x	x	-25.8
CCN(CC)CCCNC(=O)c1cc2nc3c(c(C(F)(F)F)n2n1)CCc1ccccc1-3	u	1.58µM*	22.5%	u
Cc1ccc(NC(=O)C(=O)c2c(-c3ccccc3)cc3ccccn23)cc1S(=O)(=O)N1CCOCC1	x	u	9.28µM*	-75.9*
SMILES	Pf growth 96h	HCV inhibitor	Pf growth 48h	HCMV antiviral
CCc1cc(C(=O)N2CCN(S(=O)(=O)c3ccc(Cl)cc3)CC2)sc1C	9.28µM*	u	9.28µM*	-12.2
COCc1cc(Sc2cccc(Cl)c2Cl)nc(-c2ccccc2)n1	11.7µM*	u	u	-32.7
COc1cc(C2C(=O)c3ccccc3C2=O)ccc1O	-15.7%	-14.6%	-16.9%	-7.6
Cc1cc(S(=O)(=O)N2CCCOC2CNC(=O)C(=O)NCCc2ccco2)ccc1F (configuration not stated)	8.28µM*	0.6%	-11.6%	13.9
CCC[C@H]1[C@@H](NC(=O)Nc2ccc(C#N)cc2)CC[C@@]23CCCN2C(=O)CCC[C@@H]13	x	x	x	-14.5
Cn1nc(-c2ccc(Cl)cc2)nc2c(=O)n(C)c(=O)nc1-2	0.928µM*	x	u	x
O=C(Cn1ncc2ccc(Cl)cc21)NCc1ccc(F)cc1	x	x	x	8.4
CCCSc1ncc(Cl)c(C(=O)Nc2ccc(S(=O)(=O)N3CC(C)OC(C)C3)cc2)n1 (configuration not stated)	u	10µM*	x	-67.5*

Screening results (PubChem BioAssay)
